# From PubChem BioAssay (NCATS)
# Inconclusive results are not listed. A call without a number means that no potency is given here. Values without a mark were called inactive. Activity calls are given as the source filed them. Unless noted, the call rests on the fitted dose curve; in most records, active means well fitted curve in the direction sought with a large enough effect in the repeat runs; inconclusive means weak or mixed curves; inactive means no such curve, though single readings can be large; an effect the other way counts as inactive or inconclusive.
# Legend:
# [1] = A High-Content qHTS Against Drug Library for the Identification of Small Molecules that Inhibit DYT1 Early Onset Primary Dystonia-Associated Cell Pathology (AID 1645839; calls by dose curve; further: potency means the concentration at half of the fitted maximal effect; on % pathology change, negative = correction: series mostly up to about 46 µM)
# Method in brief: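 Readout: %pathology, the punctate EGFP-TorsinA distribution from imaging, as the primary channel and cell count as the toxicity counterscreen. HEK293 Flp-In cells expressing delE TorsinA were induced with tetracycline and treated with compound for 48 h.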
# [2] = molecular target: Cytochrome P450 2D6 (Homo sapiens) (UniProt P10635); assay: Cytochrome P450 family 2 subfamily D member 6 (CYP2D6) small molecule antagonists: luciferase biochemical (cell-free) qHTS assay (AID 1645840); further: nearly all actives have a fitted effect of over 55% in size; further: potency means the concentration at half of the fitted maximal effect; on activity change, negative = inhibition: series mostly up to about 57 µM
# Method in brief: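 P450-Glo luminescent screen: recombinant CYP2D6 enzyme–proluciferin substrate mix preincubated with compound 10 min at room temperature, then NADPH regeneration added for 1 h at room temperature. Detection reagent added for 20 min; luciferin light read as relative luminescence units.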
# [3] = molecular target: Cytochrome P450 2C9 (Homo sapiens) (UniProt P11712); assay: Cytochrome P450 family 2 subfamily C member 9 (CYP2C9) small molecule antagonists: luciferase biochemical (cell-free) qHTS assay (AID 1645842); further: series mostly up to about 57 µM; nearly all actives have a fitted effect of over 55% in size
# Method in brief: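 Luminescence, after 20 min with luciferin detection reagent, reflected CYP2C9 turnover during a 1 h NADPH-driven reaction at 37C. Enzyme-substrate mix contained 0.4% bovine serum albumin and was preincubated with compound 10 min at room temperature.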
# [4] = Primary qHTS for small molecule stabilizers of the endoplasmic reticulum resident proteome: Secreted ER Calcium Modulated Protein (SERCaMP) assay (AID 1508630; active means well fitted curve in the direction sought with a large enough effect; an effect the other way counts as inactive or inconclusive)
# Method in brief: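 GLuc-SERCaMP-expressing SH-SY5Y cells, pretreated 16 h with compound, are challenged with thapsigargin to empty ER calcium stores; after 4 h, coelenterazine is added directly to the medium and luminescence is imaged.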
# [5] = molecular target: Papain (Carica papaya) (UniProt P00784); assay: Primary qHTS assay for inhibitors of the protease papain (AID 1645873; active means well fitted curve in the direction sought with a large enough effect; an effect the other way counts as inactive or inconclusive;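 further: papain turnover of Z-FR-AMC read as the AMC fluorescence gain over 10 min; series mostly up to about 50 µM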)
# Papain (Carica papaya), sequence (P00784 whole entry, looked up): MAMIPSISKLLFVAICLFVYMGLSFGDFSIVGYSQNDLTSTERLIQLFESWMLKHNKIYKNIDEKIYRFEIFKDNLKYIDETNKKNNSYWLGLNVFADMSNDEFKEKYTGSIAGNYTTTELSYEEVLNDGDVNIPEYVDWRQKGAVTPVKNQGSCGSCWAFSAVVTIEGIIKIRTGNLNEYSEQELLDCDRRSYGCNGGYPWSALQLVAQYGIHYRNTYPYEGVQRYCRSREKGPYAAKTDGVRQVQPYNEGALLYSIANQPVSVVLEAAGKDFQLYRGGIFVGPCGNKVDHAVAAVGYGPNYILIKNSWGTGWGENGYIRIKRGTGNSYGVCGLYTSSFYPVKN
# Cytochrome P450 2C9 (Homo sapiens), sequence (P11712 whole entry, looked up): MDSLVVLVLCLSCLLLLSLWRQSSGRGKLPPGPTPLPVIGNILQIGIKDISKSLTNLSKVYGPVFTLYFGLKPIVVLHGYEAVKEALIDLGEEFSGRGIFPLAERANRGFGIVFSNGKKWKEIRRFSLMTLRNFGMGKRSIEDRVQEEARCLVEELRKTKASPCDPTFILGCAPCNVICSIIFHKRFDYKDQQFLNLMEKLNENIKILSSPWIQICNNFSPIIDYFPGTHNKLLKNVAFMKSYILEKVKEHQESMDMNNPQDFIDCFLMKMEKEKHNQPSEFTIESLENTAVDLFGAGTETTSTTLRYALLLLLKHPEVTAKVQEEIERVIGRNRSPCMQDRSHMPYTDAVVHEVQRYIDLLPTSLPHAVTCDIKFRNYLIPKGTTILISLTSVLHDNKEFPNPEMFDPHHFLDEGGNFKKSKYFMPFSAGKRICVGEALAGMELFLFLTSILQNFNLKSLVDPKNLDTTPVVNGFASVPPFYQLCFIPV
# Cytochrome P450 2D6 (Homo sapiens), sequence (P10635 whole entry, looked up): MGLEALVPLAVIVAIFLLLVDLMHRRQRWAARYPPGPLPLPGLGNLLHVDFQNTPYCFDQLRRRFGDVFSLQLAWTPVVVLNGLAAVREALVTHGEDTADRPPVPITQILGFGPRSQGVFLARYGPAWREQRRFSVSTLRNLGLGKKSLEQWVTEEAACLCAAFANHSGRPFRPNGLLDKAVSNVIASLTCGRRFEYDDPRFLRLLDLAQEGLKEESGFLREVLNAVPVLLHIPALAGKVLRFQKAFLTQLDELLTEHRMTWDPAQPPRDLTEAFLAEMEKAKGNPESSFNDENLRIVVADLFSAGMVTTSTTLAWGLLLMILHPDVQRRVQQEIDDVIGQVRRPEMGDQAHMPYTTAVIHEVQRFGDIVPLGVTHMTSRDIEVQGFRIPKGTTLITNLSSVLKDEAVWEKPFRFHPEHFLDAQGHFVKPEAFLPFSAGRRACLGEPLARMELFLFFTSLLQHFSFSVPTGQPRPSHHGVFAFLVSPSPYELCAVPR
smiles,measurement,setting,value
Oc1c(I)cc(Cl)c2cccnc12,Potency,[1],5.62 µM (active)
NC(=O)CC[C@@H]1NC(=O)[C@H](Cc2ccccc2)NC(=O)[C@H](Cc2ccc(O)cc2)NC(=O)CCSSC[C@@H](C(=O)N2CCC[C@H]2C(=O)N[C@@H](CCCN=C(N)N)C(=O)NCC(N)=O)NC(=O)[C@H](CC(N)=O)NC1=O,Potency,[1],inactive
same,Potency,[2],inactive
same,Potency,[3],inactive
O=C1OCCN1/N=C/c1ccc([N+](=O)[O-])o1,Potency,[1],inactive
O=c1ccc2ccccc2o1,Potency,[1],inactive
same,Potency,[2],inactive
same,Potency,[3],inactive
CC[C@@H](CO)NCCN[C@@H](CC)CO,Potency,[1],inactive
same,Potency,[2],inactive
same,Potency,[3],inactive
CCOC(=O)OC(C)OC1=C(C(=O)Nc2ccccn2)N(C)S(=O)(=O)c2ccccc21 (stereo not given),Potency,[1],inactive
same,Potency,[2],inactive
CCCCCCCCCCCCCCNCCO,Potency,[1],inactive
same,Potency,[2],6.17 µM (active)
same,Potency,[3],inactive
Nc1ccc(/C=C/c2ccc(N)cc2S(=O)(=O)O)c(S(=O)(=O)O)c1,"% pathology change, negative = correction",[1],12.8% [at 0.369 µM]
same,"activity change, negative = inhibition",[2],18.7% [at 0.91 µM]
same,"activity change, negative = inhibition",[3],13.7% [at 0.91 µM]
OC[C@H]1O[C@H](O[C@]2(CCl)O[C@H](CCl)[C@@H](O)[C@@H]2O)[C@H](O)[C@@H](O)[C@H]1Cl,Potency,[1],inactive
same,Potency,[2],inactive
same,Potency,[3],inactive
COc1cc(OC)cc(OC)c1,Potency,[1],inactive
same,Potency,[2],inactive
same,Potency,[3],inactive
CC1(C)CCC(NC(=O)[C@@H](N)CCC(=O)O)CC1,Potency,[4],inactive
same,Potency,[5],inactive
C[C@H]1[C@H](NC(=O)/C(=N/OC(C)(C)C(=O)O)c2csc(N)n2)C(=O)N1S(=O)(=O)O (stereo in doubt),Potency,[1],inactive
same,Potency,[2],inactive
same,Potency,[3],inactive
